The record followed here is ChEMBL document CHEMBL3988442, “University of Dundee, Small-Polar-MMV Screening Library” (2021).

Holding throughout (parameters): scale not given: direction of the effect not stated beside the values
Test [1] addresses Protein translocase subunit SecA (Escherichia coli (strain K12)) (UniProt P10408). Briefly: Assay to Identify E. coli SecA ATPase Inhibitors. The class given is functional. To be noted: 30 µM.
Test [2] deals with T1, Ubiquitin-activating enzyme e1, putative (Leishmania donovani (strain BPK282A1)) (UniProt E9BSI1).
T1 sequence (whole entry): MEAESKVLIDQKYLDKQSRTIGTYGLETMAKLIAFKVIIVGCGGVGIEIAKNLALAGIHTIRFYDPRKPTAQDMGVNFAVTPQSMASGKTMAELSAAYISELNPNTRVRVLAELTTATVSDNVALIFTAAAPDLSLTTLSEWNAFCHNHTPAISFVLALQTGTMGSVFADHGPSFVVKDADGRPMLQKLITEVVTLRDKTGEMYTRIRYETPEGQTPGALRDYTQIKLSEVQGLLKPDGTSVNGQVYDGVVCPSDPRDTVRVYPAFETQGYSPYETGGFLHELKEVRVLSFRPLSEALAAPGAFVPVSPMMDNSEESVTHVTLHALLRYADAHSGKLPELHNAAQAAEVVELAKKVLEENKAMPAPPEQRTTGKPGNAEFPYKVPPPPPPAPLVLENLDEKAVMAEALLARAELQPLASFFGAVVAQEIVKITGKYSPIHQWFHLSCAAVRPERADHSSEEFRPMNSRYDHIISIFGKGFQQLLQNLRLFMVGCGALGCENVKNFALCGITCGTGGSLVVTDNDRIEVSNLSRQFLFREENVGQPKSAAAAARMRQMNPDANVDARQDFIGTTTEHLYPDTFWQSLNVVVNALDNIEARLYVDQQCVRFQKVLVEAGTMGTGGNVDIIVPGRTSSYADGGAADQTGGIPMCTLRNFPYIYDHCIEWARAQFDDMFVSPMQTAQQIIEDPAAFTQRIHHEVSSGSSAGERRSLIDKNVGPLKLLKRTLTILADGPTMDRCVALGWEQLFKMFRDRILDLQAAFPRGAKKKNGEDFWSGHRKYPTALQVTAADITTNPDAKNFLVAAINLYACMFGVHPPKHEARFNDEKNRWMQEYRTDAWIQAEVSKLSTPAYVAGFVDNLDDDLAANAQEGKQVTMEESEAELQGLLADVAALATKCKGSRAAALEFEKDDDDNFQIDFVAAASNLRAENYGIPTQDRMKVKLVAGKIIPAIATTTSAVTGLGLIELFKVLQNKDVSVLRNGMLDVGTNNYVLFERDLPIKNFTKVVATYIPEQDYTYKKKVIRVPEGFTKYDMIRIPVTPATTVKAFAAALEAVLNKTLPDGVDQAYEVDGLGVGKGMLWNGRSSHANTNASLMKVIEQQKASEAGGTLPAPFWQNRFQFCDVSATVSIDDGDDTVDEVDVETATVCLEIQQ
The test is described as follows: Leishmania donovani Ubiquitin Activating Enzyme (LdE1). The class given is functional. The conditions noted are these: 30 µM.

The target in test [3] is AMP-activated protein kinase, AMPK (Homo sapiens) (UniProt P54646+O43741+P54619+Q9UGJ0+Q9Y478+Q13131+Q9UGI9). Briefly: AMP-dependent Kinase enzyme assay. An in vitro enzyme assay that detects ADP turnover that is directly proportional to AMPK activity. This uses naive AMPK that is activated during the assay with MK-8722. The class given is functional. The conditions noted are these: 30 µM.

Test [4] has as its target Sialic acid-binding Ig-like lectin 9 (Homo sapiens) (UniProt Q9Y336). Briefly: Hs-Siglec9 ALPHAscreen SOP 20170721. To be noted: 10 µM. On the technique in general: Bead proximity is the source of the signal in Alpha formats.
A further test concerns Trypanosoma cruzi. The test is described as follows: Trypanosoma cruzi phosphomannomutase and mannose-1-phosphate guanylyltransferase assay. The class given is functional. The conditions noted are these: 10 µM.
For test [5], the target named is T2, Arginase-2, mitochondrial (Homo sapiens) (UniProt P78540).
T2 sequence (whole entry): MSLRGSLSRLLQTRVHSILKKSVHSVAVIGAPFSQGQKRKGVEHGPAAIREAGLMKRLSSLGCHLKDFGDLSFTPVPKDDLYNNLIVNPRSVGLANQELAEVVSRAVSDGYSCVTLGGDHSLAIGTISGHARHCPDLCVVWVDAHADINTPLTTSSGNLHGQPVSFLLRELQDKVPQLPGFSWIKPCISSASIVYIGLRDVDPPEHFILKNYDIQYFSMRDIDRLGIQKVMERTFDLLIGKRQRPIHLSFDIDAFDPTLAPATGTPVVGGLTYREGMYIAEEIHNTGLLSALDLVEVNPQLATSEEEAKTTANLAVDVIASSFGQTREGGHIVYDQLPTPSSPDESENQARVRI
The test is described as follows: in vitro enzyme assay to detect the production of urea directly proportional to the activity of Arginase II. Note: in the data most compounds retested in dose-response had high values. The class given is functional. The conditions noted are these: 33.3 µM.

The target in test [6] is T3, Proteasome subunit beta (Trypanosoma cruzi) (UniProt O96673).
T3 sequence (whole entry): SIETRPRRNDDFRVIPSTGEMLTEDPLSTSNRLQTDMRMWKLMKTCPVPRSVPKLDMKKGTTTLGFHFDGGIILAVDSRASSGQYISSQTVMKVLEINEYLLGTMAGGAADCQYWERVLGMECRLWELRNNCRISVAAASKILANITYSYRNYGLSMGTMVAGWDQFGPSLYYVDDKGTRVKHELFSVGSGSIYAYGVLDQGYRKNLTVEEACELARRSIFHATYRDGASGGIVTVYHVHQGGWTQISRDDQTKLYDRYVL
Briefly: Trypanosoma cruzi proteasome chymotrypsin-like activity (TcProtChymo) assay. Note: in the data most compounds retested in dose-response had high values. To be noted: 9.37 µM. The format is functional.

A further test is filed under the species Homo sapiens. The test is described as follows: To identify inhibition of the IFN signalling (Jak-Stat) pathway via expression of an eGFP reporter gene under the control of an IFN-stimulated response element (ISRE) containing MxA promoter. The class given is functional. To be noted: 30 µM. (In general: In a reporter assay the amount or activity of a reporter protein is the signal.)

In test [7] the target is T4, Tyrosyl-tRNA synthetase, putative (Trypanosoma cruzi (strain CL Brener)) (UniProt Q4DSP6).
T4 sequence (whole entry): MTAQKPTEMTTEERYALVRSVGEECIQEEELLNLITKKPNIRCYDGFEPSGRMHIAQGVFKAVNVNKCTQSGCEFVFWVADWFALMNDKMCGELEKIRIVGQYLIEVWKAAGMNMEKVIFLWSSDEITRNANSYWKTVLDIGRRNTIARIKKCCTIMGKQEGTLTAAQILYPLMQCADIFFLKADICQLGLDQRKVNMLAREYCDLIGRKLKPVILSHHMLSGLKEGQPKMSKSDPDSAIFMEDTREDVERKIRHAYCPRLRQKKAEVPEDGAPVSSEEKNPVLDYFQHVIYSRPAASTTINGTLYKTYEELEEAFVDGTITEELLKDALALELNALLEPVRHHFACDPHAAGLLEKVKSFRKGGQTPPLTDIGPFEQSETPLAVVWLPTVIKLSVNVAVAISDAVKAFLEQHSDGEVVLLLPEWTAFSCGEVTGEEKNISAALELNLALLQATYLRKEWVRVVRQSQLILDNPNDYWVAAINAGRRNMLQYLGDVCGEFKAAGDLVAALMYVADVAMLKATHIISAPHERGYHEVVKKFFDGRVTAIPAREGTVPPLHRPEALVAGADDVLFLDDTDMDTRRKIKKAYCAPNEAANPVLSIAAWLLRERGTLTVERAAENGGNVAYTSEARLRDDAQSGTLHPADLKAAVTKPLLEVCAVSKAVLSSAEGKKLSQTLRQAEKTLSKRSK
The test is described as follows: Trypanosoma cruzi tyrosyl tRNA synthetase (TcYRS) _High Tyrosine SOP. Note: in the data most compounds retested in dose-response had high values. The format is functional. The conditions noted are these: 30 µM.

The target in test [8] is T4, Tyrosyl-tRNA synthetase, putative (Trypanosoma cruzi (strain CL Brener)). Briefly: Trypanosoma cruzi tyrosyl tRNA synthetase (TcYRS) SOP. The format is functional. The conditions noted are these: 30 µM.
Test [9] concerns the target Chromo domain-containing protein 1 (Saccharomyces cerevisiae (strain ATCC 204508 / S288c) (Baker's yeast)) (UniProt P32657). The test is described as follows: ScCHD-1 Enzyme Inhibition Assay. Note: in the data most compounds retested in dose-response had high values. The format is functional. To be noted: 30 µM.

Each structure is given as a SMILES string. For some of these results: Measured potencies and affinities stand elsewhere.

Sequence of Protein translocase subunit SecA (Escherichia coli (strain K12)) (P10408 whole entry): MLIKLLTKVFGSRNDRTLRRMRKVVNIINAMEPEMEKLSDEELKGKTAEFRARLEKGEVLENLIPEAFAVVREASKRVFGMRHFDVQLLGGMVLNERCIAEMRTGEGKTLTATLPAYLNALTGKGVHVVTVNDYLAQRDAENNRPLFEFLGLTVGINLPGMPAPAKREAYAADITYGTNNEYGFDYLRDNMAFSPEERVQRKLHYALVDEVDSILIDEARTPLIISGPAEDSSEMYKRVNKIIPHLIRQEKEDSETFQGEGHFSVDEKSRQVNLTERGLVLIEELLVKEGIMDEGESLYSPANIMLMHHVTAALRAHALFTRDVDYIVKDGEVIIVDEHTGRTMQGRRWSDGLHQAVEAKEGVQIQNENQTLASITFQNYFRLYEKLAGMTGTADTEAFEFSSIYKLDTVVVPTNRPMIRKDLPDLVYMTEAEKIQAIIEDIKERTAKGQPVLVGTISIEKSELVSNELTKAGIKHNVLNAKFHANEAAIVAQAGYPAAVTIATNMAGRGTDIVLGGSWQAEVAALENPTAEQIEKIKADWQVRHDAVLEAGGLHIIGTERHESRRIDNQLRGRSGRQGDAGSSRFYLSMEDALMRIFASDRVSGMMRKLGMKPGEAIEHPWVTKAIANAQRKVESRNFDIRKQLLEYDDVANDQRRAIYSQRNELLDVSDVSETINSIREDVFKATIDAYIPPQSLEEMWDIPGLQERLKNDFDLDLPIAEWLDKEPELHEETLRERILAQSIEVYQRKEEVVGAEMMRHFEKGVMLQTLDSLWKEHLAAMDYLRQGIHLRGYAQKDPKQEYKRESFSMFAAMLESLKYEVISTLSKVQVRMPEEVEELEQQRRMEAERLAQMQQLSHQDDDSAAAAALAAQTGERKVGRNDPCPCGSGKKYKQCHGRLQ
Sequence of Sialic acid-binding Ig-like lectin 9 (Homo sapiens) (Q9Y336 whole entry): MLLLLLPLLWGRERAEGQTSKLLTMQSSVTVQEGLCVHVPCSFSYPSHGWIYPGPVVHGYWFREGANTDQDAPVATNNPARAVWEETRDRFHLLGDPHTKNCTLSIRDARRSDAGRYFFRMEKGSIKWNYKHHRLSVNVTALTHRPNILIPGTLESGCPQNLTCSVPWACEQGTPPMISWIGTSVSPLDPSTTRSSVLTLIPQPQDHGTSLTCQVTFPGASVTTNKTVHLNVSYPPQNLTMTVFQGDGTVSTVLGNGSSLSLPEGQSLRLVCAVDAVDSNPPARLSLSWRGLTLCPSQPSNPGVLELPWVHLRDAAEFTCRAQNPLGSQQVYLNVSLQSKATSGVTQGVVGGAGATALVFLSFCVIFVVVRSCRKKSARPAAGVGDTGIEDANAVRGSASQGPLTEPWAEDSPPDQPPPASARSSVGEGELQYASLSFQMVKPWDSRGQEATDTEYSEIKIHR
Sequence of Chromo domain-containing protein 1 (Saccharomyces cerevisiae (strain ATCC 204508 / S288c) (Baker's yeast)) (P32657 whole entry, the tested form may be a part): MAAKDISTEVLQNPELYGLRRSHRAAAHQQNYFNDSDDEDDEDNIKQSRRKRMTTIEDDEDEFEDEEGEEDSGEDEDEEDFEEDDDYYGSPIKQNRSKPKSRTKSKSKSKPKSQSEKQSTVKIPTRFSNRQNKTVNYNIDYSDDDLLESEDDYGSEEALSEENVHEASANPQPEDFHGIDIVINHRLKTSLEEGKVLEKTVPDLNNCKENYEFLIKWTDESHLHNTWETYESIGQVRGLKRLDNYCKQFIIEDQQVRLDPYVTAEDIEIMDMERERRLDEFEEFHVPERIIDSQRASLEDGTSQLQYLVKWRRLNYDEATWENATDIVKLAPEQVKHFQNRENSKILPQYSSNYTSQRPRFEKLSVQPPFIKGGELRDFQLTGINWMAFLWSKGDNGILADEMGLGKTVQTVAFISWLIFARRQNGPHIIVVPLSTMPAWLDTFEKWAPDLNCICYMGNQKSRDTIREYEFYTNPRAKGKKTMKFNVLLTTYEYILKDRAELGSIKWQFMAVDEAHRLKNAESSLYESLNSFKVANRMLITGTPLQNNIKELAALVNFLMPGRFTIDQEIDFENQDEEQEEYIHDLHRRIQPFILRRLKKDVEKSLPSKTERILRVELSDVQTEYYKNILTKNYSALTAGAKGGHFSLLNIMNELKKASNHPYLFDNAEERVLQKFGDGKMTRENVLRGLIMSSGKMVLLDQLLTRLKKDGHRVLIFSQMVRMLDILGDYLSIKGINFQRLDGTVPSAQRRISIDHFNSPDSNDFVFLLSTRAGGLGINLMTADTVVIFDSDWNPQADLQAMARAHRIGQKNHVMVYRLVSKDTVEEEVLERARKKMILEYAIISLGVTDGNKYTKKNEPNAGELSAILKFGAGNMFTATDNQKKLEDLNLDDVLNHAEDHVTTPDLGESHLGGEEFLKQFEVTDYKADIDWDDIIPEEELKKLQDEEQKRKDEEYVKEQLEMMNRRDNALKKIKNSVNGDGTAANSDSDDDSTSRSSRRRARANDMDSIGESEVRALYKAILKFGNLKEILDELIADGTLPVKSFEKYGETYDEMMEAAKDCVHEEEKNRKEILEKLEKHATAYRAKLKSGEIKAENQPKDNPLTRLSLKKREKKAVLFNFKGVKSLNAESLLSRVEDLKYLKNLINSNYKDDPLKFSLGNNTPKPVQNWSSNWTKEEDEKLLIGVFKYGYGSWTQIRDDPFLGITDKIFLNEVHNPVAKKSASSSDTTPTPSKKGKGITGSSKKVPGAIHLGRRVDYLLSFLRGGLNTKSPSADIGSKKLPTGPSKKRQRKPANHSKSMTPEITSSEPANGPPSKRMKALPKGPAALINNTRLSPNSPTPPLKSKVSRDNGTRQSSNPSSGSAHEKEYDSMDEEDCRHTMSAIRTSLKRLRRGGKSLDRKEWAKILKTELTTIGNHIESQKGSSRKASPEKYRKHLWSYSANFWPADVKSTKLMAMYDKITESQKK

Regarding `Cn1cc(CCC(=O)N2CCN(Cc3ccncc3)CC2)cn1`, the Percent Effect in test [1] was -7.43%; in test [2] it was 15.6%; in test [3] it was 3.53%; in [4], -6.41%; in the test with Trypanosoma cruzi it was -4.87%; in test [5], -1.42%. In addition, the Percent Effect was 4.22% in test [6]; 2.24% in the test filed under Homo sapiens; 6.8% in test [7]; 14.6% in test [8]; -5.86% in test [9].
With `c1ccc(Cn2cc(CNC3CCc4ncnn4C3)cn2)cc1` (stereo unspecified), the Percent Effect was -3.66% in test [1]; 6.33% in test [2]; -0.419% in [3]; 1.15% in test [4]; 0.923% with Trypanosoma cruzi; -3.66% in test [5]. Further, the Percent Effect is 5.66% in test [6]; 4.51% in the test listed under Homo sapiens; 3.12% in [7]; 10.1% in [8]; -19.2% in test [9].
For the compound `CCNC(=O)[C@@H]1C[C@H](NC(=O)c2cncnc2C)CN1CCCSC`, the Percent Effect in test [1] is -2.84%; in test [2], 5.48%; in test [3], -7.63%; in test [4], 3.4%; in the test on Trypanosoma cruzi it was 3.17%; in test [5], -3.59%. Besides, the Percent Effect in [6] is 9.68%; in the test filed under Homo sapiens, -11.3%; in test [7], 4.17%; in test [8], 13.6%; in test [9], -0.349%.
For the compound `Cn1ccc(CN2CCC(c3ccccc3)CC2)cc1=O`, the Percent Effect in [1] is -7.43%; in test [2] it was 15.6%; in test [3] it was -2.22%; in [4], 11.1%; in the test on Trypanosoma cruzi it was -0.374%; in test [5] it was 3.92%. Further, the Percent Effect in [6] was 8.11%; in the test filed under Homo sapiens, 14.7%; in [7], 8.74%; in [8] it was 19.5%; in test [9] it was -7.5%.
Turning to `CC(NC(=O)C1=NN(C)C(=O)CC1)c1ccc(F)cc1F` (stereo unspecified), the Percent Effect in test [1] is -1.15%; in test [2] it was 16.4%; in test [3], 16.9%; in test [4], 10.9%; in the test with Trypanosoma cruzi, 4.11%; in test [5], -4.09%. In addition, the Percent Effect is 20.4% in test [6]; 14.5% in the test listed under Homo sapiens; 5.38% in test [7]; 15% in [8]; -6.12% in test [9].
On to `CC(C)Oc1ccccc1CNC(=O)N1CCC(n2cncn2)CC1`, for which the Percent Effect in [1] is -9.7%; in test [2], 11.4%; in test [3] it was -5.06%; in test [4] it was -3.04%; in the test with Trypanosoma cruzi it was 3.79%; in test [5] it was -2.37%. Further, the Percent Effect in test [6] was 17.3%; in the test listed under Homo sapiens it was 7.86%; in [7], 5.21%; in test [8], 12.7%; in test [9], -29.4%.
For `CC(=O)Nc1ccc(CNC2CC(=O)N(Cc3cccc(F)c3)C2)cc1` (stereo unspecified), the Percent Effect in test [1] was -2.91%; in test [2], 0%; in test [3], -1.25%; in test [4], 1.06%; with Trypanosoma cruzi it was -2.7%; in [5] it was -3.33%. The Percent Effect in test [6] is 1.55%; in the test listed under Homo sapiens, -18.6%; in test [7] it was 2.65%; in [8] it was 7.32%; in test [9], -0.408%.
As for `O=C(NCCn1ccc(-c2ccccn2)n1)C1CC1`, the Percent Effect is -1.6% in test [1]; 0% in [2]; 8.98% in test [3]; 2.65% in test [4]; -3.85% in the test on Trypanosoma cruzi; 5.81% in test [5]. Moreover, the Percent Effect is 2.79% in test [6]; 7.05% in the test listed under Homo sapiens; 3.17% in [7]; 3.85% in test [8]; -0.508% in [9].
For the compound `NC(=O)c1csc(C(=O)N2CCCCC2Cn2cccn2)c1` (stereo unspecified), the Percent Effect in test [1] was -5.35%; in test [2] it was 13.5%; in test [3] it was 1.44%; in test [4], 6.12%; with Trypanosoma cruzi it was -0.279%; in [5], -3.88%. Moreover, the Percent Effect in test [6] is 0.539%; in the test listed under Homo sapiens it was 16.2%; in test [7], 5.94%; in [8] it was 13.4%; in [9], 1.19%.
For the compound `CC1=Nc2c(c(=O)[nH]n2C(C)C)C(c2cccs2)S1` (stereo unspecified), the Percent Effect is -7.07% in test [1]; -1.33% in [2]; 2.48% in test [3]; 1.91% in [4]; 0.197% in the test with Trypanosoma cruzi; -3.7% in test [5]. Besides, the Percent Effect is 9.8% in test [6]; 11.9% in the test filed under Homo sapiens; 19.1% in test [7]; 25.6% in test [8]; -2.82% in test [9].
Regarding `O=C(C1CCC1)N1CCN(c2snc3ccccc23)CC1`, the Percent Effect in [1] was -4.56%; in test [2] it was 1.27%; in [3], 21%; in test [4], -7.26%; with Trypanosoma cruzi, -0.718%; in test [5] it was 9.25%. In addition, the Percent Effect in test [6] was 5.83%; in the test listed under Homo sapiens, 25.3%; in test [7], -4.17%; in test [8], -12.7%; in test [9] it was -2%.
